High-throughput results as filed in PubChem BioAssay.
Sampled rows, rich in hits. Any-hit rate of the full collection: about 11%.
Luciferase inh = inhibitors of firefly (Photinus pyralis) luciferase. Potency, µM (top dose mostly 115 µM), hits mostly inhibitors. purified P. pyralis luciferase, luminescence, biochemical. P08659. AID 1347043. 2.5% of 76,000 active; further: nearly all actives have a fitted effect of over 65% in size
Target sequence (P08659 whole entry, looked up): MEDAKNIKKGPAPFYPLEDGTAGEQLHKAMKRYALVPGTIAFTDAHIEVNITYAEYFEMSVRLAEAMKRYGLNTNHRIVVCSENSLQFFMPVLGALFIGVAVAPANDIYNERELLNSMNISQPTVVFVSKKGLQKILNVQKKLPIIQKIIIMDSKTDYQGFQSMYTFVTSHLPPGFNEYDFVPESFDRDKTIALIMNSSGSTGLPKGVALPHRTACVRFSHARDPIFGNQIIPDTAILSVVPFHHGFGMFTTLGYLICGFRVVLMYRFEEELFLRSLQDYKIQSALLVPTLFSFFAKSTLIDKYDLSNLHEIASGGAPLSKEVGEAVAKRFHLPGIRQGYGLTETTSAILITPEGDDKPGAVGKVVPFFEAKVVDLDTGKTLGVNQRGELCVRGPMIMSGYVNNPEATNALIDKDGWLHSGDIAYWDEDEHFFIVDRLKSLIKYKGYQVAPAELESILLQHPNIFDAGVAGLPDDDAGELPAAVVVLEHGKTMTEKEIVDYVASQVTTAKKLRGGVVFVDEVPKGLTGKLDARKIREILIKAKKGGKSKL
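Cell-free enzyme assay, 10nM P. pyralis luciferase, luciferin and ATP each at 10uM. Inhibition profiled over a 6-point titration, read as luminescence.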
3T3 cytotox = kills NIH 3T3 cells | NIH 3T3 viability, CellTiter-Glo ATP luminescence, 48-72 h | AID 1345082 | 4.3% of 94,000 active | Potency, µM (doses to about 96.7 µM), hits mostly inhibitors; further: nearly all actives have a fitted effect of over 55% in size
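Cytotoxicity is measured as loss of cellular ATP: NIH 3T3 cells (400/well) are exposed to compound for 48 or 72 hr at 37 °C, then CellTiter-Glo luminescence is imaged after 10 min at room temperature.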
hNpr1 antagonist = blocks ANP-stimulated signaling of human Npr1 receptor. AID 1347048. P16066. Potency, µM (titrated, usually from 46.3 µM), actives largely listed as inhibitors. 1.6% of 76,000 active. HEK293 hNpr1 GloSensor cGMP, ANP-stimulated luminescence; calls by dose curve; further: nearly all actives have a fitted effect of over 60% in size
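Compound pre-incubated 30 min at room temperature on GloSensor-loaded HEK293 cells stably carrying hNpr1 and the pGS-40F cGMP biosensor. Stimulation uses hNppA at 0.1 nM final; luminescence is taken at baseline and 20 min post-agonist.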
HEK cytotox = HEK 293 cell cytotoxicity. HEK 293 viability, ATP luminescence (CellTiter-Glo), 48-72 h. Potency, µM (doses to about 115 µM), actives largely listed as inhibitors. 6.6% of 94,000 active. AID 1345083; further: nearly all actives have a fitted effect of over 60% in size
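CellTiter-Glo luminescence (cellular ATP) was read after 48 or 72 hr of compound exposure at 37 degree Celsius. Cells were HEK 293 plated at 250 cells/well.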
Hits are given with their value; . = inactive; ? = inconclusive; / = not tested or not shown. Unless noted, the call rests on the fitted dose curve; in most records, active means well fitted curve in the direction sought with a large enough effect; inconclusive means small, poorly fitted or top-dose-only effect, or another doubt; inactive means no such curve, though single readings can be large; an effect the other way counts as inactive or inconclusive.

SMILES	Luciferase inh	3T3 cytotox	hNpr1 antagonist	HEK cytotox
COc1cccc(CCC(=O)N2CCC(c3n[nH]c(=O)n3-c3ccccc3)CC2)c1	.	.	.	.
Cn1ccc(NC(=O)C2(C)CCCc3cnc(NCc4ccccc4)nc32)n1 (stereo not drawn)	.	45µM	.	?
Cc1cc(C)cc(-c2ccc(CN3CCCC3C(=O)NC3CC3)cc2)c1 (stereo not drawn)	/	?	/	50µM
Cc1ccc(S(=O)(=O)NC[C@H]2O[C@H](Cc3cc(COc4ccccc4)on3)CC[C@@H]2O)cc1	.	?	.	?
CSc1cccc(NC(=O)O[C@@H]2CC[C@]3(C)C(CC[C@@H](O)[C@H]3CC(=O)NCc3ccccc3)[C@]2(C)CO)c1 (stereo partly drawn)	.	40µM	.	35µM
NC(=O)c1cccc(-c2n[nH]c3c2CC(=O)N(CCOc2ccccc2)C3)c1	.	.	.	?
Cn1ncc2c(C(=O)NCC3CC3)cc(-c3ccsc3)nc21	/	89µM	/	?
O=C(NCc1ccccc1Cl)C1CCN(c2nccc(Nc3ccccc3F)n2)CC1	/	39.8µM	/	?
COc1cccc(CN2Cc3nc(-c4c(C)noc4C)ccc3OCC2=O)c1	.	40µM	.	?
Cc1ccc(NC(=O)Cn2c(N3CCC(C)CC3)nc(C)cc2=O)c(C)c1	.	?	.	?
CCCc1cc(NCc2cn3c(n2)SCC3)n2nccc2n1	.	.	.	.
COc1ccccc1C(=O)N1CCC(CCOc2ccc(C)cc2)C1 (stereo not drawn)	.	?	?	39.8µM
CCNC(=O)N1CCCC1c1noc(CCC(=O)O)n1 (stereo not drawn)	.	.	.	.
COC[C@@H]1CN(C(=O)c2ccsc2)C[C@H]1c1ccccn1	/	.	/	.
O=[S+]([O-])(c1cccc(C(F)(F)F)c1)N1CC(CNc2cccnc2)C2(CN(c3ccccc3)C2)C1 (stereo not drawn)	.	?	.	?
CN1CCC(N(Cc2ccccc2)[C@@H]2C[C@@H]3CO[C@H](c4ccccc4)C[C@@H]3C2)CC1	/	14µM	/	?
Cc1ccc(C(=O)N2CCN(c3cc(-c4ccccc4)[nH]n3)CC2)cc1F	.	?	.	?
COc1ccc(-c2noc([C@@H]3C[C@H](NS(=O)(=O)c4ccccc4)CN3C)n2)cc1	.	?	.	89µM
O=C1NCCCCCCN(S(=O)(=O)c2cccs2)[C@H]2CCC[C@@H]12	.	.	.	.
Cc1cc(C)cc(-c2ccc(CN3CCCC3C(=O)Nc3ccccc3F)cc2)c1 (stereo not drawn)	/	.	/	?
COc1cccc(-c2cn3cc(C(=O)NCC(C)C)nc3s2)c1	/	?	/	22µM
CCC1(N2CCN(C(=O)c3ccc(Cl)cc3OC)CC2)CCN(C(=O)NC)C1 (stereo not drawn)	?	.	.	.
Cn1ccnc1-c1ccc(N2CCCC(CO)(CCOc3ccccc3)C2)nn1 (stereo not drawn)	.	?	?	32µM
COc1ccccc1C(=O)N1CC(Oc2ccc(F)cc2C)C1	.	?	.	71µM
O=C(NCCOc1ccccc1)c1cnc2n1CCN(Cc1ccc(F)cc1)CC2	.	?	.	?
SMILES	Luciferase inh	3T3 cytotox	hNpr1 antagonist	HEK cytotox
CN(C)CCNC(=O)c1nc2nc(-c3ccccc3)c(-c3ccncc3)cc2n1C	.	100µM	.	?
O=C1[C@@H]2C[C@@H](CN2Cc2cnc3ccccc3c2)Oc2ccccc2N1Cc1ccccc1	.	?	.	50µM
O=C(c1ccco1)N1CCCn2cc(-c3ccc4c(c3)OCO4)nc21	.	.	.	?
CCOc1ccc(C2NC(=O)N(CC(=O)NCCc3cccs3)C3=C2C(=O)OC3)cc1 (stereo not drawn)	.	.	.	?
O=C(NCc1cccs1)c1ccc2nnc(C3CCOCC3)n2c1	/	.	/	.
O=C1NC[C@H]2O[C@H](Cc3cc(COc4ccccc4)on3)CC[C@@H]2O1	.	.	.	.
COc1ccc(NC(=O)Nc2cnc3c(c2)CCC3)cc1	/	?	/	.
COc1ccc(C(=O)NC2CCN(c3cc(-c4ccc(F)cc4)[nH]n3)C2)cc1 (stereo not drawn)	.	?	.	?
O=C(NCc1nnc2ccc(-c3ccc(F)cc3)nn12)c1ccc(Cl)s1	.	.	.	.
COc1ccc(-n2nc(C)c([C@@H]3C=C[C@@H](NCc4cccc(Cl)c4)C3)c2C)cc1	40µM	25µM	?	28µM
C[S+](=O)([O-])CCn1ncc2cc(OCc3cccc(-c4ccccc4F)c3)ccc21	15.8µM	?	?	50.1µM
Cc1cc(Cl)ccc1-c1ccc(C=O)cc1	/	?	/	.
CC(C)(O)CCc1cccc(C(=O)NCCNc2cccnc2)c1	.	?	.	32µM
Cn1c(=O)cc(C(=O)NC2CCCc3c2[nH]c2ccc(Cl)cc32)c2ccccc21 (stereo not drawn)	.	?	.	31.6µM
CC(=O)Nc1ccc(CN(C)Cc2ccc(-c3ccccc3)cc2)cc1	.	?	.	79µM
Cc1c(-c2ccc(F)cc2)[nH]c2ccc(CNC(=O)c3n[nH]c4c3CCCC4)cc12	16µM	32µM	16µM	?
COc1ccccc1C(=O)NCc1nnc2ccc(-c3ccc(C)cc3)nn12	.	?	.	?
CC(C)CNC(=O)Cc1c[nH]c2ncc(-c3cnn(C)c3)cc12	.	45µM	.	.
COc1ccc(CCC(=O)N2CCCC(c3nc(-c4ccccc4)no3)CCNC(=O)CC2)cc1 (stereo not drawn)	.	?	.	89.1µM
N[C@H]1CCN2C(=O)c3cc(-c4ccccc4F)ccc3NC(=O)[C@H]12	.	.	.	.
CN(Cc1ccc(-c2ccccc2)cc1)C(=O)Cc1ccc(F)cc1	.	35µM	.	50µM
Cc1cccc(-c2cccc(CN3CCC(NC(=O)c4ccc(C(F)(F)F)cc4)CC3)c2)c1	/	.	/	.
CC(C)CN(CCCNC(=O)C1CCN(c2cnn(C)c(=O)c2)C1)CC(C)C (stereo not drawn)	.	.	.	.
Cc1nnc2ccc(N3CCC(NC(=O)c4cccc(Cl)c4)CC3)nn12	/	.	/	.
CCN1c2cc(C(=O)Nc3cccc(Br)c3)ccc2C(=O)N2CCCCCC21 (stereo not drawn)	.	28µM	.	18µM
CC(C)C[C@@H]1N[C@H](C(=O)NCc2ccc(C#N)cc2)Cc2c[nH]c3cccc1c23	.	25µM	.	56µM
Cc1ccc(-c2nc(C(=O)N3CCN(c4ccc(C)cc4)CC3)no2)cc1	14µM	.	.	.
